Sampled rows, rich in hits. Any-hit rate of the full collection: about 1.3%.
TRPV1 agonist – activates the human vanilloid receptor TRPV1; AID 540275; activation, % at 8.33 µM; TRPV1-expressing cells, Fluo-8 calcium influx, agonist mode; 320,000 compounds, 0.19% hits; in the data active = activation above about 80%; inconclusive = between about 30% and that limit; note: 0% is about no effect
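TRPV1-expressing cells were cultured overnight at 35.5C and loaded with Fluo-8 calcium dye for 40 to 90 min at room temperature. After a 10 s baseline, compound was added and calcium influx was read kinetically for 3 min (ex 480/em 520 nm).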
KCNH2 3.1 inh – inhibitors of human KCNH2 3.1 potassium channel isoform; U2OS KCNH2 3.1, thallium flux FluxOr; hits give low values; activity change, % (tested at about 1.8 µM); 340,000 compounds, 0.95% hits; AID 720553;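 active = maximum activity change below -70%; inconclusive = maximum activity change from -70% to -50%; inactive = maximum activity change above -50%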;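 note: thallium influx rate constant from kinetic fluorescence after stimulation buffer; % is set by controls: 0 for no effect and ±100 for the full control effect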
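Steps: virus added to U2OS suspension (4 h, RT, dark); medium with 10% FBS added, cells plated, 37 C overnight; FluxOr/Red40 loading buffer 45 min RT; stimulation buffer, 2 min kinetic read; rate constant normalized.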
TRPV1 PAM – enhances activation of the human vanilloid receptor TRPV1 | Q8NER1 | 320,000 compounds, 0.02% hits | AID 540277 | potentiation, % at 8.33 µM | TRPV1-expressing cells, Fluo-8 calcium influx, capsaicin EC20 potentiation; in the data active = potentiation above about 80%; inconclusive = between about 30% and that limit; note: 0% is about no effect
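Fluo-8 calcium influx in TRPV1-expressing cells, kinetic read (ex 480/em 520 nm). Compound added and read 3 min for agonist activity, followed by capsaicin at EC20 final and 2 min further read for enhancement.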
KCNH2 WT inh – inhibitors of human wildtype KCNH2 potassium channel | Q12809 | U2OS, BacMam KCNH2, thallium flux FluxOr; hits give low values | activity change, % at 1.84 µM | 340,000 compounds, 0.37% hits | AID 720551;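 active = maximum activity change below -70%; inconclusive = maximum activity change between -70% and -50%; inactive = maximum activity change above -50%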; note: % is set by controls: 0 for no effect and ±100 for the full control effect
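U2OS cells were transduced with wild-type KCNH2 virus (2.03 x 10^8 / mL) for 4 h at room temperature, then cultured overnight at 37 C. Thallium flux was read with FluxOr dye. Rate constants were normalized to DMSO controls.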
The depositor's hits bear a star; i = inactive; ? = inconclusive; / = no result given.

SMILES | TRPV1 agonist | KCNH2 3.1 inh | TRPV1 PAM | KCNH2 WT inh
CCc1cnccc1CCC(=O)Nc1ccccc1C | / | -25 | / | -22
O=[N+]([O-])c1cc([N+](=O)[O-])c(Oc2c(F)ccc(F)c2F)cc1NN1CCCCC1 | 80* | -18 | 8 | -12
COc1ccc(N2CC(O)(c3ccc(OC(F)F)cc3)[N+]3=C2CCCC3)cc1 (stereo unspecified) | 0 | -73* | ? | -86*
O=C(NCc1cccnc1)c1cccc(OC2CCN(Cc3ccc(CO)o3)CC2)c1 | 1 | 4 | -5 | -12
COc1ccc(NC(=O)CN2C(=O)NC(C)(c3ccccc3)C2=O)cc1Cl (stereo unspecified) | 14 | -4 | -2 | 31
COc1ccc(NC(=O)CN(C)C(=O)CN2C(=O)C3CCCCC3C2=O)cc1 (stereo unspecified) | 0 | 5 | 2 | -9
Cc1ccc(C)c(-n2cc(CNCCCn3cccn3)c(-c3ccccc3)n2)c1 | 20 | 7 | -20 | 10
OCCC#Cc1ccc(CN2CCN(CCc3ccccc3)C(CCO)C2)cc1 (stereo unspecified) | 4 | 4 | -3 | 9
O=C(NCCc1ccc(Cl)cc1)c1ccc(=O)[nH]c1 | -1 | 9 | 0 | -1
Cc1ccc(CNCC(O)(c2ccccc2)c2ccc(Cl)cc2)cc1 (stereo unspecified) | 2 | / | -8 | 30
O=C(Cn1c(=O)n(Cc2ccc(F)cc2)c(=O)c2sc3ccccc3c21)Nc1ccc(F)cc1F | -6 | / | 8 | /
O=C(Nc1ccccc1Cl)c1ccccc1Cl | 2 | 2 | 20 | 0
COc1ccc(CNC(=S)NCc2ccc(Cl)cc2)cc1OC | 97* | -11 | 5 | -1
COc1cc2c(cc1OC)C(c1ccc(Br)cc1)CC(=O)N2 (stereo unspecified) | 4 | 2 | -10 | -126*
CCOC(=O)c1ccc(NC(=O)NCCN2CCCCC2)cc1 | 1 | -27 | 13 | -3
CCOC(=O)N1CCC(N2CCCC(C(=O)c3cccc(OC)c3)C2)CC1 (stereo unspecified) | -2 | 3 | -6 | 24
Cc1c(C(=O)Nc2cccnc2)oc2ccc(Br)cc12 | 91* | -9 | 9 | -8
Cc1c(C(=O)Nc2cccc(S(=O)(=O)N3CCOCC3)c2)oc2ccc(Br)cc12 | / | 3 | / | -21
CC1CCN(C(=O)CN2C(=O)NC3(CCCCCC3)C2=O)CC1 | 2 | 4 | 14 | 5
CC1=NN(c2ccc([N+](=O)[O-])cc2)C(=O)/C1=C\N(C)C | 0 | 17 | 6 | 20
CCCCOP(=O)(OCCCC)C1(NS(=O)(=O)c2ccccc2)C=CC(=O)c2ccccc21 (stereo unspecified) | ? | -82* | -19 | -12
CC(Oc1ccc(Cl)cc1)C(=O)N1CCN(C(=O)c2ccco2)CC1 (stereo unspecified) | 4 | -164* | -4 | -129*
O=C(N/N=C/CCc1ccccc1)c1ccc(CN2c3cccc4cccc(c34)S2(=O)=O)cc1 | 4 | -78* | -8 | 18
COc1ccc2c(c1)C(=O)CCC2c1ccccc1 (stereo unspecified) | 0 | -120* | 1 | 8
COc1ccccc1N(CC(=O)NCCN1CCOCC1)S(=O)(=O)c1ccc(C)cc1 | -6 | 21 | 10 | 8
SMILES | TRPV1 agonist | KCNH2 3.1 inh | TRPV1 PAM | KCNH2 WT inh
CCN(CC)S(=O)(=O)c1ccc(C(=O)Nc2ccc(Cc3ccncc3)cc2)cc1 | 81* | -19 | 2 | 12
Clc1ccc(CN2CCN(c3ncnc4scc(-c5cccs5)c34)CC2)cc1 | 0 | -83* | -2 | -46
COc1ccc(CN2CCC3CC2c2cc(Cl)ccc23)cc1 (stereo unspecified) | / | ? | / | -46
C=CCn1c(-c2csc(-c3ccc(Cl)cc3)n2)n[nH]c1=S | 0 | -195* | -2 | -187*
CC(C)CCNC(=O)c1c[nH]c2ccc(S(=O)(=O)N3CCOCC3)cc2c1=O | 82* | 0 | -2 | -1
CCOC(=O)c1cnc2c(C(F)(F)F)cccc2c1NCCCN1CCOCC1 | ? | 34 | -21 | 8
COc1ccc(NC(=O)NCCCN2CCN(c3ccccc3F)CC2)cc1 | 19 | -40 | -14 | 13
CN1C(C(=O)NCc2ccc(OC(F)(F)F)cc2)CC2Cn3c(nc4cc(Cl)c(Cl)cc43)C21 (stereo unspecified) | 24 | -79* | -12 | ?
OC1CCCN(CC(O)COC(c2ccc(F)cc2)c2ccc(F)cc2)C1 (stereo unspecified) | 3 | -1 | -1 | 61
Cc1ccnc(NC(=O)CCC(=O)N(CC(=O)NC(C)(C)C)c2ccc(F)c(Cl)c2)c1 | -1 | -87* | 3 | -3
CCOC(=O)c1cnc(-n2nc(C)cc2C)nc1NC1CCCCC1 | ? | -12 | -8 | -105*
Cc1ccc(NC(=O)c2ncn(CCCNCCCc3ccccc3)n2)cc1C | / | -91* | / | -80*
OCC1CCCCN1CC(O)COC(c1ccc(F)cc1)c1ccc(F)cc1 (stereo unspecified) | 2 | -18 | 29 | 25
O=C(Cn1ncc2c([nH]c3ccccc32)c1=O)NCC1CCN(Cc2ccc(F)cc2)CC1 | 5 | -98* | -2 | -22
COC(CNC(=O)c1ccc2c(c1)nc(C)n2-c1cccc(C)c1)OC | 2 | -21 | 28 | 14
COC(=O)C1CCN(C(=O)c2oc3c(Cl)cc(C)cc3c2C)CC1 | 8 | 11 | -7 | -7
CC(=O)c1ccccc1NC(=O)CN1C(=O)NC2(CCCCCCC2)C1=O | / | -15 | / | -2
CN(C)CCCN(C(=O)CCc1ccccc1)c1nc2c(F)cccc2s1 | -6 | -71* | 2 | -31
O=C(NNS(=O)(=O)c1ccc(Br)cc1)NC1CCCCC1 | 5 | ? | -10 | -2
Cc1cccc(N2CCN(CC(=O)NCc3ccc(Cl)cc3)CC2)c1C | 83* | -11 | -4 | 20
CCCCCCN1C=CC=C/C1=C/C=C(C#N)C#N | 28 | -31 | 3 | -123*
O=C(Nc1ccc(C2SCCS2)cc1)c1ccccc1 | 86* | 0 | -6 | -5
O=C(Nc1c(Br)cc2c(c1Br)Cc1ccccc1-2)C(Cl)Cl | / | -13 | / | 5
O=C(CN1C2=NCCCN2c2ccccc21)c1ccc([N+](=O)[O-])cc1 | 0 | -74* | -10 | 5
CCOC(=O)[C@H]1[C@H]2COc3ccc(Cl)cc3[C@@H]2N2C(=O)c3ccc(C)cc3NC(=O)[C@@]12C | 99* | -34 | ? | 17
O=[N+]([O-])c1ccc(-c2cn(-c3ccccc3)c(=S)[nH]2)cc1 | -5 | -14 | -2 | -8
Cc1ccc2nc(-c3ccc(-c4cccc(Cl)c4)cc3)c(NCc3ccccc3)n2c1 | ? | -78* | 25 | -1
O=C1CC2(CCN(C(=O)COc3ccc(Cl)cc3)CC2)Oc2ccccc21 | -1 | -86* | -6 | -47
COc1cc(/C=C(/C#N)C(=O)Nc2ccccc2)c(Br)cc1OCc1ccc(C(=O)O)cc1 | 0 | -1 | 15 | -7

Bioassay records from PubChem.
